Bioassay records (PubChem BioAssay)
This is a sample that favours compounds with a hit; in the whole collection about 11% have one here.
USP30 inh: inhibitors of human USP30 deubiquitinase. inhibition, % at 25 µM. Q70CQ3. purified USP30, Ub-rhodamine cleavage fluorescence. 47,000 compounds, 5.3% hits. AID 1645860
USP17 inh: inhibitors of human USP17 deubiquitinase; purified USP17, Ub-rhodamine cleavage fluorescence, 3 h; inhibition, % at 50 µM; 47,000 compounds, 6.5% hits
Target sequence (A8MUK1 whole entry, looked up): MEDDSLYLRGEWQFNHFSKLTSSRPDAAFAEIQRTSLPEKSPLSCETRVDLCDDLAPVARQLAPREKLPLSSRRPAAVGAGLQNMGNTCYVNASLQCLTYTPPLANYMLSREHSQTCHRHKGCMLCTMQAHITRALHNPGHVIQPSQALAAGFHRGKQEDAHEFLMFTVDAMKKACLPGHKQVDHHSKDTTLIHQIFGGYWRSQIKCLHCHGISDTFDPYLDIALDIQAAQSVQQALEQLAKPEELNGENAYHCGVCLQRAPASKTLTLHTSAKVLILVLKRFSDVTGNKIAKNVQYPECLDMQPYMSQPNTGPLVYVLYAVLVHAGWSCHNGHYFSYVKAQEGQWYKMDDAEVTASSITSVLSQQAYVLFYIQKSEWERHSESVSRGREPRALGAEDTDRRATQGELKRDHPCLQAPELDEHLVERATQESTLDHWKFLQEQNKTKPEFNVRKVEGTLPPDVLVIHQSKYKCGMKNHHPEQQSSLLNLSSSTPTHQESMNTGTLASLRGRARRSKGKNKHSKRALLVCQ
USP28 block: blocks human USP28 ubiquitin-rhodamine cleavage; Q96RU2; purified USP28, Ub-rhodamine cleavage fluorescence, 30 min; inhibition, % at 25 µM; 47,000 compounds, 3% hits
* hit, by the source's call; / = no result shown. No stated cut-off is given here; in the data, active means inhibition above about 30%; inactive means the rest.

SMILES	USP30 inh	USP17 inh	USP28 block
O=C(c1ccc2c(c1)N(Cc1ccccc1F)C(=O)c1ccccc1S2)N1CCCC1	15	11	13
O=C(Nc1cccc(-c2nc3cnccc3o2)c1)c1cccc(F)c1	/	76*	/
CC(CNC(=O)c1ccccc1)NC(=O)c1ccccc1 (stereo not drawn)	-1	6	2
O=C(c1cn(-c2ccccc2)nn1)N1CCCCC1	-41	/	-15
CC(C)Cc1nc2sc3c(SCC(=O)NC4(c5ccccc5)CCCC4)ncnc3c2c2c1CCC2	26	42*	20
Cc1sc(NC(=O)C2CCCCC2)nc1-c1ccccc1	8	0	15
CC(=O)Nc1cccc(C(=O)Nc2ccc(CN3CCOCC3)cc2)c1	10	4	5
O=c1[nH]c(=O)n(Cc2ccccc2)c2c1CN(CCc1ccccc1)CN2	36*	35*	15
COc1ccc(Cl)cc1NC(=O)COC(=O)c1cc2ccccc2oc1=O	-1	4	-2
Cn1c(=O)c2c(ncn2CCOc2ccc(F)cc2)n(C)c1=O	30	16	33*
COc1ccc(C2NC3=NCN(Cc4ccco4)CN3c3nc4ccccc4n32)cc1OC (stereo not drawn)	-16	/	-8
Cc1ccsc1CN1CCC(n2c(=O)[nH]c3cncnc32)C1 (stereo not drawn)	-2	0	2
O=C(NCc1ccccc1)c1cc(S(=O)(=O)N2CCCCC2)ccc1N1CCOCC1	0	0	0
Cc1ccc(CCNC(=O)c2cnc3sc4c(n3c2=O)CCC4)cc1	-7	-3	-4
O=C(C1CCC1)N1CCCC2(COCCN(c3cccnc3)C2)C1 (stereo not drawn)	3	11	1
CCCCC(=O)Nc1c(-c2ccc3c(c2)OCO3)c(=O)c2ccccc2n1C	3	-5	-4
COc1ccccc1CCNC(=O)c1cccc(N2C(=O)CCS2(=O)=O)c1	13	4	20
NC(=O)COc1coc(CN2CCN(c3cccc(Cl)c3)CC2)cc1=O	8	-2	3
CN(Cc1ccccc1)S(=O)(=O)c1ccc(S(=O)(=O)N2CCN(C(=O)c3cccnc3)CC2)cc1	74*	23	20
Cc1ccc(-c2nc(SCC(=O)c3c(N)n(C4CC4)c(=O)[nH]c3=O)n[nH]2)cc1	-116	-64	-39
CC(=O)N1Cc2ccccc2OC2(CCCN(Cc3ccccc3F)C2)C1 (stereo not drawn)	25	10	5
O=C(CSc1nc2ccccc2o1)N1CCCc2ccccc21	17	11	21
O=S(=O)(c1ccc(-c2ccco2)cc1)C1CCN(CCc2ccccn2)CC1	-51	31*	-12
O=C1CC(C(=O)Nc2ccc3c(c2)OCO3)n2ncnc2N1 (stereo not drawn)	16	-9	9
O=C(NCc1ccccn1)c1nc(-c2cn(-c3ccc(Cl)cc3)nn2)no1	20	11	12
SMILES	USP30 inh	USP17 inh	USP28 block
CCC(=O)N1c2ccc(S(=O)(=O)N3CCOCC3)cc2CC1C (stereo not drawn)	-5	-4	1
COc1ccc(C(=O)NCc2noc(C3CCCCC3)n2)cc1C#N	-3	-14	42*
Cc1nc(-c2ncc(C)[nH]2)cc(C2CCN(C(=O)c3ccccc3)C2)n1 (stereo not drawn)	-24	-17	-10
O=C(NCC1COc2ccccc2O1)c1ccccc1[N+](=O)[O-] (stereo not drawn)	0	-11	0
Cc1ccc(C(=O)O)cc1NC(=O)C(Sc1cccc(NC(=O)c2ccccc2C)c1)c1ccccc1 (stereo not drawn)	78*	92*	55*
Cc1ccc(-c2nnn(CC(=O)N(c3ccc(C4CCCCC4)cc3)C(C(=O)NC3CCCCC3)c3ccc(F)cc3)n2)o1 (stereo not drawn)	-18	33*	-6
C[C@H](NC(=O)N1CCn2c1nc1ccccc12)C(=O)NCc1ccc(F)cc1	41*	34*	3
CNC(=O)c1cnn2c(C3CCCCN3C(=O)C(C)(C)C)ccnc12 (stereo not drawn)	9	4	3
O=C(Nc1ccccc1F)C(=O)c1cn(CC(=O)N2CCCCC2)c2ccccc12	-25	-11	-19
COc1ccc(S(=O)(=O)N2CCC3(CC2)CC3c2nc(-c3cccnc3)no2)c(C)c1 (stereo not drawn)	36*	19	5
CC(C(=O)Nc1cccc(S(N)(=O)=O)c1)N1CCCCCC1 (stereo not drawn)	-19	-1	-14
O=C1CCC[C@]2(CN(Cc3ccccc3)C[C@H]2c2ccccc2F)N1	8	3	3
CS(=O)(=O)N1CCN(c2ccc(-c3ccc(F)cc3)nn2)CC1	22	25	8
Cc1cc(C)cc(NC(=O)CC(C)(C)CC2=NS(=O)(=O)c3ccccc3N2)c1	1	7	13
Cn1c(=O)c2c(-c3ccc(F)cc3)c(Nc3ccccc3)oc2n(C)c1=O	-25	-20	2
COc1ccc(-c2cc3c(=O)n(CC(=O)Nc4ccccc4F)ccn3n2)cc1OC	9	70*	-3
O=C1COc2ccc(C(=O)N3CCc4ccccc4C3)cc2N1	12	4	17
O=C(Nc1cccc(S(=O)(=O)NC2=NCCC2)c1)c1cc(-c2ccccc2)n[nH]1	37*	39*	42*
COc1cccc(CNC(=O)c2nc3c(s2)CCNCC3)c1	-9	34*	7
Cc1cccc(CSc2nc3nc4c(cn3n2)C(=O)CCC4)c1	7	-5	-8
CS(=O)(=O)N1CCCC(c2nnc(C(=O)Nc3ccccc3)s2)C1 (stereo not drawn)	17	2	11
Cc1ccc2c(c1)[nH]c1c(N3CCc4ccccc4C3)ncnc12	-53	43*	6
CCc1ccc(-c2nc(SCC(=O)c3c(N)n(C4CC4)c(=O)[nH]c3=O)n[nH]2)cc1	-242	44*	-59
O=C(O)c1ccc(Cl)c(NC(=O)C(Sc2cccc(NC(=O)c3cccc(Cl)c3)c2)c2ccccc2)c1 (stereo not drawn)	-40	15	4
Cc1nc(C(F)(F)F)c(C(=O)Nc2ccccn2)s1	11	0	-2
SMILES	USP30 inh	USP17 inh	USP28 block
O=C(Cc1ccccc1F)NCC(=O)Nc1nc2ccccc2[nH]1	15	15	3
N=C1C(c2nc3ccccc3s2)=C(O)CN1Cc1ccccc1F	4	8	8
Cc1nc2ccccn2c1CNc1cccc(C(=O)O)c1	-32	-36	-6
O=C(COc1ccccc1)N1CCc2cc(-c3ccno3)ccc21	-18	-21	-44
Cc1cccc(NC(=O)Cn2cnc3c2c(=O)n(C)c(=O)n3C)c1	4	3	-1
O=C(CCc1ccccc1)N1CCN(c2nc3c(F)cc(F)cc3s2)CC1	35*	16	19
O=C1C2=C(C(c3ccccc3)=NCCN2)C(c2cccc(F)c2)N1c1ccccc1 (stereo not drawn)	32*	0	4
O=C(CCSc1ccccc1)Nc1ccc(Oc2ccccc2)cc1	5	42*	3
O=C(Nc1cc(Cl)ccc1-n1cncn1)c1ccccc1SCc1ccccc1F	-40	-37	4
CN(C)C(=O)CSc1nnc(-c2cccc(Cl)c2)n1-c1ccc(Cl)c(C(F)(F)F)c1	47*	68*	11
COc1ccc(Oc2cc3n(c(=O)n2)CCc2cc(OC)c(OC)cc2-3)cc1	-175	-46	-123
